In PubChem BioAssay AID1159580 (chemical genetic matrix, 2015):
Among all 5,500 compounds or so, about 2,000 (36%) were called active. About 18% were inconclusive and are not listed. Cut-off read from the data, not from the text of the source: active = normalized growth mostly below about 0.91 (no sharp cut-off); inconclusive = no clear call, values can overlap the other calls; inactive = mostly above about 0.92. The list shows a part of the results.

Test: chemical genetic growth profiling, strain panel (AID 1159580);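 note: tested at 20 µM; growth read once vehicle control cultures reached saturation at 30 °C; 1 = growth at the plate median or of vehicle wells; lower values mean less growth of the strain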
Details: S. cerevisiae deletion strains, growth OD

Measured: normalized growth

CN(C)C(N)=NCCC[C@H](N)C(=O)O
inactive: locus YAL013W, strain DEP1, active compounds read low 1 | locus YAL040C, strain CLN3, active compounds read low 0.998 | locus YCL061C, strain MRC1 (second series), active compounds read low 1.01 | locus YDR150W, strain NUM1, active compounds read low 0.997 | locus YDR363W, strain ESC2, active compounds read low 1.04 | locus YER002W, strain NOP16, active compounds read low 0.979 | locus YJR075W, strain HOC1, active compounds read low 1.01 | locus YMR307W, strain GAS1, active compounds read low 1.01 | locus YNL128W, strain TEP1, active compounds read low 0.988 | locus YNL175C, strain NOP13, active compounds read low 1 | locus YNL197C, strain WHI3, active compounds read low 1.02 | locus YNL224C, strain SQS1, active compounds read low 0.984 | locus YOR083W, strain WHI5 (second series), active compounds read low 0.988 | locus YPL055C, strain LGE1, active compounds read low 1.03 | locus YPL241C, strain CIN2, active compounds read low 1
